This note sets out measurements from PubChem BioAssay.

Test [1] can be described thus: anti-His antibody binders, primary screen, artefact control for SMM control protein annotation, biochemical, small-molecule microarray, 635 nm fluorescence (AID 1128).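 Further: score merges feature fluorescence with signal-to-noise for each printed compound spot.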 The settings on record: anti-His Alexa647 antibody binding, higher = more signal.
The test system of test [2] is Human papillomavirus type 1a E7 protein (residues 1-88). Briefly: HPV1a E7 small-molecule binders, primary screen, biochemical, small-molecule microarray, residues 1-88, 635 nm (AID 1129). The settings on record: small-molecule microarray binding, fluorescence 635 nm; higher = more signal.
Test [3] concerns the target Focal adhesion kinase 1 (Homo sapiens) (UniProt Q05397). Briefly: small-molecule microarray binders of FAK, primary screen, biochemical, 635/667 nm fluorescence, BSA, DTT (AID 1130).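 Further: composite of spot emission at 667 nm and signal to noise over triplicate slides.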 Particulars: PTK2 binding, 635 nm fluorescence, higher = more signal.
In test [4] the test system is Fibrinogen (Alexa647-labelled). Nature of the test: fibrinogen binders on compound microarrays, profiling panel, artefact control for SMM control-protein annotation, biochemical, small-molecule microarray, 635/667 nm fluorescence (AID 1131).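 Further: z-score merges 667 nm fluorescence with per-spot signal-to-noise over triplicate slides.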 Particulars: fibrinogen-A647 binding fluorescence, higher = more signal.
The target of test [5] is Follistatin (Homo sapiens) (UniProt P19883). Briefly: follistatin binders on small-molecule microarrays, primary screen, biochemical, small-molecule microarray, 635/667 nm fluorescence (AID 1132). Particulars: FST binding, 635 nm fluorescence, higher = more signal.
The target in test [6] is Fibroblast growth factor 2 (Homo sapiens) (UniProt P09038). Nature of the test: FGF2 binders on small-molecule microarrays, primary screen, biochemical, small-molecule microarray, 635/667 nm fluorescence (AID 1133). Particulars: small-molecule microarray binding, FGF2, fluorescence 635/667; higher = more signal.
Test [7] is described as follows: mitochondrial membrane potential change in A549 cells, profiling panel, cell-based, JC-1 fluorescence, basal, 24 h, 100 nL (AID 1138).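 Further: A549 lung adenocarcinoma cells under basal conditions with no added stimulus; test concentration not given here.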 Particulars: higher = more signal.
The test system of a further test is Lefty1. Nature of the test: Lefty1 binders on small-molecule microarrays, primary screen, biochemical, small-molecule microarray, 635/667 nm fluorescence (AID 1139). The settings on record: small-molecule microarray binding, fluorescence 635/667; higher = more signal.
Test [8] has as its system wheat germ agglutinin (Triticum aestivum), Alexa647-labelled. Nature of the test: wheat germ agglutinin binders on compound microarrays, profiling panel, artefact control for SMM control-protein annotation, biochemical, small-molecule microarray, 635/667 nm fluorescence (AID 1140).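 Further: score merges 667 nm feature emission with signal to noise over triplicate slides.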 The settings on record: WGA-A647 binding, 635 nm fluorescence, higher = more signal.
Test [9] has as its target Luciferin 4-monooxygenase (Photinus pyralis) (UniProt P08659). Nature of the test: firefly luciferase enzyme inhibitors, primary screen, biochemical, luminescence, purified enzyme, 2006 set (AID 1141).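 Further: cell-free assay with purified firefly luciferase at 100 ng per well in PBS; test concentration not given here.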 The settings on record: SteadyGlo luminescence, 30 min, higher = more signal, called active from +8 up or from −8 down.
For test [10], the system named is Wnt5a (protein binding on small-molecule microarray). Briefly: Wnt5a binders on small-molecule microarray, primary screen, biophysical, 635/667 nm fluorescence (AID 1142).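 Further: fluorescence read at 667 nm with signal to noise per printed feature.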 The settings on record: 635 nm fluorescence, higher = more signal.
A short description of test [11]: cell viability in Huh7 cells, primary screen, cytotoxicity control for HCV replication inhibitor project, CellTiter-Glo luminescence, basal, 48 h (AID 1143).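 Further: Huh7 hepatoma cells carrying a hepatitis C replication reporter with no stimulus; test concentration not given here.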 Particulars: Huh7 HCV replicon, higher = more signal, called active from +8 up or from −8 down.
Test [12] is described as follows: P. aeruginosa biofilm formation inhibitors, primary screen, PAO1 strain, BacTiter-Glo luminescence, LB-PBS (AID 1144). The settings on record: 12 h, higher = more signal.
Test [13] can be described thus: CREB reporter modulators without forskolin, primary screen, cell-based, PC12, CRE-LacZ reporter, unstimulated (AID 1145). Particulars: no forskolin, luminescence, 4.5 h, higher = more signal, called active from +8 up or from −8 down.
Test [14] is described as follows: CREB reporter modulators under forskolin, primary screen, cell-based, PC12, CRE-LacZ reporter, forskolin-stimulated (AID 1146).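 Further: PC12 cells with 6xCRE LacZ reporter stimulated by forskolin 10 µM; beta-galactosidase reporter signal reflecting CREB driven transcription.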 Particulars: luminescence, 4.5 h, higher = more signal, called active from +8 up or from −8 down.
In test [15] the target is Streptavidin (Streptomyces avidinii) (UniProt P22629). Nature of the test: streptavidin binders on small-molecule microarray, primary screen, artefact control for SMM compound annotation, biophysical, 635/667 nm fluorescence (AID 1147).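 Further: signal reflects streptavidin binding to arrayed compounds as a control protein.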 The settings on record: streptavidin binding, higher = more signal.
Test [16] can be described thus: small-molecule binders of probe aInhba, primary screen, biochemical, small-molecule microarray, 635/667 nm fluorescence (AID 1148).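 Further: score merges 667nm spot fluorescence with signal-to-noise for antibody binding to printed compounds.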 Particulars: higher = more signal.
The target of test [17] is Torsin-1A (Homo sapiens) (UniProt O14656). Nature of the test: torsin A binders from cell lysate, primary screen, small-molecule microarray, wild-type, 635/667 nm (AID 1149). The settings on record: COS7 hTOR1A-WT lysate, 635 nm fluorescence, higher = more signal.
Test [18] shares this target. Briefly: small-molecule binders of mutant TOR1A in lysate, primary screen, cell lysate, small-molecule microarray, COS7 lysate, 635/667 nm fluorescence (AID 1150).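 Further: score pools 667 nm emission and signal to noise measuring lysate protein binding.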 The settings on record: COS7 hTOR1A mutant lysate, 635 nm fluorescence, higher = more signal.
Test [19] deals with Sonic hedgehog protein (Shh). Briefly: small-molecule binders of Shh protein, primary screen, biochemical, small-molecule microarray, 635/667 nm fluorescence (AID 1151).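 Further: Shh protein binding to compounds spotted on small-molecule microarray slides; score combines spot fluorescence intensity with signal-to-noise across triplicate slides.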 The settings on record: small-molecule microarray binding, 635 nm fluorescence; higher = more signal.

Active and inactive are the calls of the source. Unless noted, how the calls were made is not given here.

Focal adhesion kinase 1 (Homo sapiens), sequence (Q05397 whole entry, looked up): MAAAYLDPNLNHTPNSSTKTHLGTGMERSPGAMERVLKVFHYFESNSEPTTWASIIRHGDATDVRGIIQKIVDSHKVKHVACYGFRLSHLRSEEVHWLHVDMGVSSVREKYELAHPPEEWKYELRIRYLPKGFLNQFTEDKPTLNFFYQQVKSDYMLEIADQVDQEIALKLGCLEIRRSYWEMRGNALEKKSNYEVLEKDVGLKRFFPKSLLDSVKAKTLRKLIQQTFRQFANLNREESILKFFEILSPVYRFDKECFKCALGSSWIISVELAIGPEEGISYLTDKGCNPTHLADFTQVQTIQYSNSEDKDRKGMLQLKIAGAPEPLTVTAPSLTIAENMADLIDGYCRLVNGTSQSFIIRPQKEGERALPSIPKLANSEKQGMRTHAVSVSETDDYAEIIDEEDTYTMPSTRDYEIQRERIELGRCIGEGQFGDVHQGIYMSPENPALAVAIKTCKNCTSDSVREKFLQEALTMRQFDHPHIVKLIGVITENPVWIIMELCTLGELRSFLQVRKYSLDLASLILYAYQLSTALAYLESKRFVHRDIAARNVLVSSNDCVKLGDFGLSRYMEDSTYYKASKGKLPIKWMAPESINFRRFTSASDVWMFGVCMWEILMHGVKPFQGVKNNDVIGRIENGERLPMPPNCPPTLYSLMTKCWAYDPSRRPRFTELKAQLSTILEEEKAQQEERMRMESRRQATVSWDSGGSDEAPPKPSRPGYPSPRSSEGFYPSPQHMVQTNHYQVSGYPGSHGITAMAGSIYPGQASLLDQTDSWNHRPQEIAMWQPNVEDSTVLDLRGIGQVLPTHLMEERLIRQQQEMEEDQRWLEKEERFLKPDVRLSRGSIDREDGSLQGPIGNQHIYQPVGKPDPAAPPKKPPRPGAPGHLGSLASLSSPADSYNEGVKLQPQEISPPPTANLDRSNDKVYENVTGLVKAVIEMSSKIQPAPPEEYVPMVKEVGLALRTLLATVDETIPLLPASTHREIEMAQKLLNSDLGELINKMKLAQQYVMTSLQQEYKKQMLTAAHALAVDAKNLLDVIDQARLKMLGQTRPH
Torsin-1A (Homo sapiens), sequence (O14656 whole entry, looked up): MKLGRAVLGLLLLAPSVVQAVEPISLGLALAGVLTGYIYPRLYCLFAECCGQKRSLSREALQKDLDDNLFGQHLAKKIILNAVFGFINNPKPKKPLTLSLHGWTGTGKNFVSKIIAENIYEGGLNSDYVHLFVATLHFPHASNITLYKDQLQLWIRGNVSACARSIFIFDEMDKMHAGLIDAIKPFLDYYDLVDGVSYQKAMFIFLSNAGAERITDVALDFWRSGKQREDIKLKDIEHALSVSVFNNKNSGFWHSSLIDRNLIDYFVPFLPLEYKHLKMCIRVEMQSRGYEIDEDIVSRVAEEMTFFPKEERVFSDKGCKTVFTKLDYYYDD
Fibroblast growth factor 2 (Homo sapiens), sequence (P09038 whole entry, looked up): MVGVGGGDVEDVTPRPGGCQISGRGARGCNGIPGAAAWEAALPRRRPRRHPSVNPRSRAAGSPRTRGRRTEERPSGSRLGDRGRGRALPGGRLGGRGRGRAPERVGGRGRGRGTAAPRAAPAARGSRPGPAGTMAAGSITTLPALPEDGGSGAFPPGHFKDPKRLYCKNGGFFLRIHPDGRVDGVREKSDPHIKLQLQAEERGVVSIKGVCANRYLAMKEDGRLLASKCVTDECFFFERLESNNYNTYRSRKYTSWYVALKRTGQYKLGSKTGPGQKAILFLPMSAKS
Follistatin (Homo sapiens), sequence (P19883 whole entry, looked up): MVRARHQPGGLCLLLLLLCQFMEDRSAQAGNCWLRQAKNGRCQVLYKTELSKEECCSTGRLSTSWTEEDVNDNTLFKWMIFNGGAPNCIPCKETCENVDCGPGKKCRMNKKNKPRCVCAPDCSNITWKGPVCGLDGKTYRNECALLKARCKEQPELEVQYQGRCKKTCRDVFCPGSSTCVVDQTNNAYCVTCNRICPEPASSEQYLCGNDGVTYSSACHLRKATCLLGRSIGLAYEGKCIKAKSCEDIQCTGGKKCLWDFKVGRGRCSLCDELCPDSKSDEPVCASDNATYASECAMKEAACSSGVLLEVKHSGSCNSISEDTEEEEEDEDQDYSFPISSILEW
Luciferin 4-monooxygenase (Photinus pyralis), sequence (P08659 whole entry, looked up): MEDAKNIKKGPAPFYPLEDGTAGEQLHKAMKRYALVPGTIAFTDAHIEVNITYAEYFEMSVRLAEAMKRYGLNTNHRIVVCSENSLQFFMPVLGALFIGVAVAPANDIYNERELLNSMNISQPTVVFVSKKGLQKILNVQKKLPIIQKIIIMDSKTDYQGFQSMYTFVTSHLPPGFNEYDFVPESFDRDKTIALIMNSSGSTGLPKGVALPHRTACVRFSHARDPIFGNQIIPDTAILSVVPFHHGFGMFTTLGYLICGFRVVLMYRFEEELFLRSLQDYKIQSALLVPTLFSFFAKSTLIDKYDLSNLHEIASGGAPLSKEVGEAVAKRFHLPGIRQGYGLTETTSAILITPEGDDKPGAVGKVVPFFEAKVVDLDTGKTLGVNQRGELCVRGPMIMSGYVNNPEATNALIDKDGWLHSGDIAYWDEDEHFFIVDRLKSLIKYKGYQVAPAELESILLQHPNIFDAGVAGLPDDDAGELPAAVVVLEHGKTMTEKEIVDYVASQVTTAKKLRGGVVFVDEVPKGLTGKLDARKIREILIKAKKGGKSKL
Streptavidin (Streptomyces avidinii), sequence (P22629 whole entry, looked up): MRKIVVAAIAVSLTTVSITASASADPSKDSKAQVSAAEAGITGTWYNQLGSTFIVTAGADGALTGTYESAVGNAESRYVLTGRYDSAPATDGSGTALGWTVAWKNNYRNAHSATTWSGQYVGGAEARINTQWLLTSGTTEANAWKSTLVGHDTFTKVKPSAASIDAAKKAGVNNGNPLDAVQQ

`CN(C)CCCC[C@@H]1NC(=O)[C@@H]2C[C@H](C(=O)NCCCCCN)[C@H](c3ccc(O)cc3)N2C1=O`: the composite z-score is 0.637 in test [1]; 0.732 in test [2]; 0.91 in test [3]; 0.502 in test [4]; -0.126 in test [5]; -0.585 in test [6]. Further, the composite z-score in the test with Lefty1 was -0.318; in [8], 1.09; in test [10] it was -0.286; in test [15], 1.26; in test [16], -0.0639; in the test with Torsin-1A (Homo sapiens) [17], 0.424. For the same compound, the composite z-score with Torsin-1A (Homo sapiens) [18] was 0.901; in test [19], -0.631. For the same compound, the z-score in test [7] was 0.393; in test [9], -0.806 (inactive); in test [11], 0.202 (inactive); in test [12], -0.504 (inactive); in test [13] it was 0.549 (inactive); in test [14], 0.304 (inactive).

`CC(=O)NCCCC[C@@H]1NC(=O)[C@@H]2C[C@H](C(=O)NCc3ccc(F)cc3)[C@H](c3ccc(O)cc3)N2C1=O`: the composite z-score in test [1] came out at 2.04; in test [2] it was 0.582; in test [3], 0.244; in [4], 0.754; in test [5], 1.33; in [6], 1.22. Besides, the composite z-score was 0.889 with Lefty1; 0.182 in test [8]; 0.0547 in test [10]; 0.0542 in test [15]; -0.176 in test [16]; 0.821 with Torsin-1A (Homo sapiens) [17]. Besides, the composite z-score with Torsin-1A (Homo sapiens) [18] worked out at 0.524; in [19], 1.56. For the same compound, the z-score in test [7] was 0.329; in [9], -0.333 (inactive); in test [11], -0.395 (inactive); in test [12] it was 0.587 (inactive); in test [13], 0.431 (inactive); in [14], 0.158 (inactive).

Consider `CCCNC(=O)[C@@]1(C)c2ccccc2C(=O)N(Cc2ccc(OC(F)(F)F)cc2)[C@H]1c1ccc(CO)cc1`, for which the composite z-score is -0.607 in test [1]; 1.11 in [2]; 0.275 in test [3]; 0.264 in test [4]; 0.778 in test [5]; 0.557 in test [6]. The composite z-score was -0.526 with Lefty1; 0.419 in test [8]; -0.0508 in test [10]; -0.456 in test [15]; 0.249 in [16]; 0.243 in the test with Torsin-1A (Homo sapiens) [17]. The composite z-score with Torsin-1A (Homo sapiens) [18] is 0.6; in test [19], 0.628. The z-score was 1.07 in test [7]; -0.166 (inactive) in test [9]; -2.65 (inactive) in test [11]; 0.28 (inactive) in test [12]; -0.0259 (inactive) in test [13]; -0.326 (inactive) in test [14].

Turning to `C=CCC(OC(C)=O)[C@@H]1[C@@H](N(Cc2cc3ccccc3o2)C(=O)c2cccc3ccccc23)c2cc(OCCCO)ccc2N1C(=O)Cc1ccc(OC)cc1` (stereo not given in full), the composite z-score in [1] is 0.305; in test [2], -0.328; in test [3], -0.109; in [4], 0.412; in test [5], 1.02; in test [6], 0.78. In addition, the composite z-score in the test with Lefty1 is 0.339; in test [8] it was 0.637; in test [10] it was 0.235; in test [15], -0.0552; in test [16] it was -0.0804; with Torsin-1A (Homo sapiens) [17], 0.175. The composite z-score with Torsin-1A (Homo sapiens) [18] was found to be 0.138; in test [19], 1.16. Further, the z-score in test [7] was -0.529; in test [9] it was 0.48 (inactive); in test [11], -1.1 (inactive); in [12], 0.0686 (inactive); in test [13] it was 0.279 (inactive); in test [14] it was 0.496 (inactive).

As to `O=C(NCc1ccccc1)[C@@H]1c2ccccc2C(=O)N(Cc2cc(F)cc(C(F)(F)F)c2)[C@H]1c1ccc(CO)cc1`, the composite z-score in test [1] worked out at 2.54; in test [2] it was 1.19; in test [3], 0.187; in [4] it was 0.571; in test [5], 1.27; in [6] it was 0.339. Also, the composite z-score in the test on Lefty1 was found to be 0.61; in [8], 0.144; in [10], 0.0748; in test [15], 0.0709; in [16], 0.0227; in the test with Torsin-1A (Homo sapiens) [17] it was 0.484. The composite z-score stood at 0.426 in the test with Torsin-1A (Homo sapiens) [18] and 1.15 in [19]. The z-score in [7] is 1.45; in test [9], -1.13 (inactive); in [11] it was -1.26 (inactive); in [12], 0.339 (inactive); in [13], -0.0888 (inactive); in test [14], -1.61 (inactive).
